APEX1 inh: qHTS Assay for Inhibitors of the Human Apurinic/apyrimidinic Endonuclease 1 (APE1); DNA repair nuclease/redox regulator APEX1 (Homo sapiens), P27695; recombinant APE1, TAMRA/BHQ-2 abasic DNA cleavage fluorescence; Potency, µM (series often up to 65.8 µM), for the others: top-dose activity change, negative = inhibition, most hits filed as inhibitors; 350,000 compounds, 0.35% hits; AID 2517, 2012;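 note: plate controls were vehicle for no effect and reference inhibitor for full effect; nearly all actives have a fitted effect of over 55% in size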
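Step 1: APE1 (0.75 nM) with compound, 15 min RT. Step 2: add 50 nM fluorophore/quencher THF duplex. Step 3: three fluorescence reads 60 s apart (525/598 nm); read 3 minus read 1 = reaction progress.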
JMJD2E inh: qHTS Assay for Inhibitors of Human Jumonji Domain Containing 2E (JMJD2E); 230,000 compounds, 1.6% hits; AID 2147, 2009; Potency, µM (highest dose often 57.1 µM), for inactives: at the top dose activity change, negative = inhibition, hits mostly inhibitors; Lysine-specific demethylase 4E (Homo sapiens), B2RXH2; JMJD2E catalytic domain, FDH-coupled NADH fluorescence (FDH is formaldehyde dehydrogenase);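 note: 0% = wells with enzyme and -100% = buffer wells without enzyme; nearly all actives have a fitted effect of over 50% in size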
TDP1 inh: qHTS Assay for Inhibitors of Tyrosyl-DNA Phosphodiesterase (TDP1); Tyrosyl-DNA phosphodiesterase 1 (Homo sapiens), Q9NUW8; recombinant TDP1, AlphaScreen DNA substrate cleavage; Potency, µM (highest dose often 130 µM), without a hit: at the highest dose activity change, negative = inhibition, most hits filed as inhibitors; 350,000 compounds, 0.28% hits; note: nearly all actives have a fitted effect of over 40% in size
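Recombinant human Tdp1 (E. coli-expressed, 1 nM final) preincubated with compounds 15 min at room temperature, then 5'-biotin/3'-phosphotyrosine-FITC DNA substrate (15 nM final) added for 5 min. AlphaScreen beads (10 ug/ml final) added 10 min; cleavage lowers signal.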
L3MBTL1 inh: qHTS Assay for the Inhibitors of L3MBTL1. Lethal(3)malignant brain tumor-like protein 1 (Homo sapiens), Q9Y468. AlphaScreen L3MBTL1–H3K9me1 peptide binding. Potency, µM (titrated, usually from 57.1 µM), without a hit: top-dose activity, negative = inhibition, usual class: inhibitors. 230,000 compounds, 0.66% hits. AID 485360, 2010; note: nearly all actives have a fitted effect of over 60% in size
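L3MBTL1 50 nM + b-AHA-H3(1-15)K9me1 75 nM, 30 min RT; compound added, 30 min RT; streptavidin donor/Ni-chelate acceptor beads 10 ug/mL each final, 30 min RT dark; AlphaScreen read.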
BLM inh: qHTS Assay for Inhibitors of Bloom's syndrome helicase (BLM) | AID 2528, 2010 | RecQ-like DNA helicase BLM (Homo sapiens), P54132 | 350,000 compounds, 0.2% hits | recombinant BLM DNA unwinding, fluorescence dequenching | Potency, µM (titrated, usually from 56.1 µM), for the others: at the highest dose activity change, negative = inhibition, most hits filed as inhibitors;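 note: plate controls were vehicle for no effect and no enzyme for full effect; nearly all actives have a fitted effect of over 35% in size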
RECQ1 helicase: qHTS Assay for Inhibitors of RecQ-Like Dna Helicase 1 (RECQ1). ATP-dependent DNA helicase Q1 (Homo sapiens), P46063. RECQ1 DNA unwinding, red fluorescence kinetic read. Potency, µM (top dose mostly 57.3 µM), inactives show at the top dose activity, negative = inhibition, actives largely listed as inhibitors. 240,000 compounds, 0.54% hits;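 note: plate controls were vehicle for no effect and no enzyme for full effect; nearly all actives have a fitted effect of over 30% in size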
Target sequence (P46063 whole entry, looked up): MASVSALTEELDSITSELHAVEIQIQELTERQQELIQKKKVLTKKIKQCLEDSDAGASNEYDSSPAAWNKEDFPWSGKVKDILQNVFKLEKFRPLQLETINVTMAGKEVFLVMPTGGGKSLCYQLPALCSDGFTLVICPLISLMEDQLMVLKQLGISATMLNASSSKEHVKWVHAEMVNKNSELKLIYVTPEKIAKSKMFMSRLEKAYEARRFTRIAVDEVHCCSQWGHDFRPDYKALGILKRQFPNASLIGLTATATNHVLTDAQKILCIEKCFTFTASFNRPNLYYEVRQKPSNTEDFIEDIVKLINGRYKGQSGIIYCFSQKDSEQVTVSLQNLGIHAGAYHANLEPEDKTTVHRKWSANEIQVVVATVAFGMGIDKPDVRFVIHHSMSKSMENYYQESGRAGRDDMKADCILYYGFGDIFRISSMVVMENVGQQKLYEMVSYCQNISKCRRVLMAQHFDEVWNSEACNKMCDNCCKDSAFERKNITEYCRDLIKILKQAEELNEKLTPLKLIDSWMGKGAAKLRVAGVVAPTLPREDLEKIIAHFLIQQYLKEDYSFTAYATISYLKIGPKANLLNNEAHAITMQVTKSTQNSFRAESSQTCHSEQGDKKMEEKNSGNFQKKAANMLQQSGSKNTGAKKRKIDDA
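50 nM RECQ1T1 preincubated 15 min with compound in Tris pH 8.0 buffer with MgCl2, DTT, Tween-20 and 2.5 ug/ml poly(dI-dC); started with 200 nM TAMRA/BHQ-2 forked duplex and 2 mM ATP. Unwinding read as fluorescence (525/598 nm), two reads 2 h apart.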
Starred values were filed as active, the others as inactive; i = inactive; ? = inconclusive; . = not tested or not shown; ! = a repeat was not active; [ ] = remark or other dose. The full list was thinned out, with hits kept by preference. Unless noted, calls come from the whole dose curve; as a rule, active = well fitted curve in the direction sought with a large enough effect; inconclusive = small, poorly fitted or top-dose-only effect, or another doubt; inactive = no such curve, though single readings can be large; an effect the other way counts as inactive or inconclusive. Unless noted, % is set by controls: 0 for no effect and ±100 for the full control effect; potency is the fitted concentration of half-maximal effect.

SMILES	APEX1 inh	JMJD2E inh	TDP1 inh	L3MBTL1 inh	BLM inh	RECQ1 helicase
Cc1ccc(NS(=O)(=O)c2ccc3c(c2)C(Cl)(Cl)C(=O)N3)cc1C	.	.	4%	.	.	.
Fc1ccc(-n2cc(-c3ccccc3)c3c(NC4CCCCC4)ncnc32)cc1	.	.	3%	.	-4%	.
NC(=O)CSc1nnc(Cn2c(=O)sc3ccccc32)n1-c1cccc(Cl)c1	-1%	-9%	6%	2%	-2%	-9%
O=C(NNC(=O)c1cccc(-n2cccc2)c1)c1ccc(F)cc1	-13%	.	.	22µM*	.	.
COc1ccc(Br)cc1CNC(=O)c1cc2n(n1)CCCN(Cc1ccc(C)cc1)C2=O	.	.	1%	.	-9%	.
N#CCC(N)=C(C#N)C#N	16%	7.9µM*	-3%	-11%	-14%	12%
Cc1cc(C(=O)NCc2ccco2)c2ccccc2n1	-5%	-1%	7%	.	-2%	i
O=S(=O)(NCC(c1ccco1)S(=O)(=O)c1cccs1)c1ccc(F)c(C(F)(F)F)c1 (stereo not given)	.	.	0%	.	-5%	.
COC(=O)CCCC1=CC2=C(c3ccccc3)C(=O)C(C)(OC(=O)C3CCCC3)C(=O)C2=CN1CCN1CCOCC1 (stereo not given)	0%[12.4 µM]	3.2µM*!	-7%[12.3 µM]	.	-7%[12.4 µM]	12%[11.5 µM]
COc1cc(-c2nnc(-c3cc(OC)c(OC)c(OC)c3)o2)cc(OC)c1OC	6%	?	7%	?	2%	i
CN(Cc1ccco1)Cc1ccc(O)c2ncccc12	16%	.	-2%	11µM*!	.	.
CO[C@@]1(NC(=O)C2SC(=C(C(N)=O)C(=O)O)S2)C(=O)N2C(C(=O)O)=C(CSc3nnnn3C)CS[C@@H]21 (stereo not given in full)	-2%	.	.	7.9µM*	.	.
Cc1nc2nc(-c3ccc(F)cc3)cn2nc1C	25%	.	.	.	1%	.
NNc1ccccc1C(F)(F)F	35µM*	2%	50µM*	?	-5%	-14%
COc1ccc(N2C=C3C(=O)C(C)(OC(=O)CCc4ccccc4)C(=O)C=C3C=C2c2ccc(C#N)cc2)cc1 (stereo not given)	-1%[12.4 µM]	20µM*!	19%[12.3 µM]	.	-1%[12.4 µM]	-4%
CCOc1ccc(C(=O)c2cccs2)cc1	24%	-1%	2%	7%	-5%	-8%
COc1ccc(CNC(=O)CN2C(=O)C3CCCN3c3ncc(Cl)cc32)cc1 (stereo not given)	-2%	?	2%	.	-3%	i
CC(C)CC(=O)NC1(C(F)(F)F)C(=O)Nc2c1c(=O)[nH]c(=O)n2-c1ccccc1 (stereo not given)	.	.	0%	.	7%	.
COc1ccc(CNC(=O)C2CCN(S(=O)(=O)c3ccc4c(ccn4C)c3)CC2)cc1	.	.	-6%	.	-4%	.
CCCn1c(-c2ccc(F)cc2)nc2c(NCCN(CC)CC)nc(C)nc21	12%	?	2%	.	-9%	-8%
COC(=O)c1c(N)n(-c2ccc(N3CCOCC3)cc2)c2nc3ccccc3nc12	0%	18µM*	5%	-10%	-2%	-18%
O=C(CNc1ccc(F)cc1)N/N=C/c1c(O)ccc2ccccc12	21%	.	.	.	-6%	.
O=C(O)c1cccnc1Cl	-2%	0%	5%	7%	1%	2%
COc1ccc2nc(C)cc(SCC(=O)N/N=C/c3cccc4ccccc34)c2c1	18%	-26%	11%	1%	-8%	-6%
COc1ccc2c(c1)C(=O)N(CCc1ccc(S(=O)(=O)NC(=O)NC3CCCCC3)cc1)C(=O)C2(C)C	?	7.9µM*	5%	.	-6%	-14%[25.9 µM]
SMILES	APEX1 inh	JMJD2E inh	TDP1 inh	L3MBTL1 inh	BLM inh	RECQ1 helicase
Oc1ccc(/C=N/N(Cc2ccccc2)c2ccccc2)c(O)c1O	?	20µM*	10%	.	-27%	-26%
O=C(NCC1CCCO1)C(c1cccs1)N(Cc1ccccc1)C(=O)c1ccc(-c2ccccc2)[nH]1 (stereo not given)	11%	?	0%	-21%	-6%	-1%
COc1ccc(NC(=O)CSc2nc(-c3ccco3)nc3cc(=O)[nH]n23)cc1	.	.	.	.	0%	.
COc1ccccc1-c1cncnc1-n1ccnc1	0%	?	22µM*	.	2%	-7%
CC1=C(\C=C/C(C)=C/C=C\C(C)=C\C(=O)O)C(C)(C)CCC1	-6%	-2%	12%	.	-5%	7%
O=C(C[n+]1ccc(C(=O)N/N=C/c2ccc(OCc3ccccc3)cc2)cc1)c1ccccc1	?	28µM*	11%	.	35µM*	-12%
O=C(N/N=C/c1cc(Br)ccc1O)c1cccc(N2CCCC2=O)c1	0%	28µM*	0%	-8%	-1%	1%
CC(=O)c1cccc(NC(=O)Cn2nc(C(F)(F)F)c3c2CCC3)c1	.	.	2%	.	-5%	.
C/C(=N\NC(=O)c1ccc(NS(=O)(=O)c2cccs2)cc1)c1ccc(O)cc1O	11%	13µM*	3%	-17%	-4%	7%
CCOC(=O)c1c(-c2cccs2)csc1NC(=O)CNCCN1CCOCC1	-1%	22µM*	7%	-12%	0%	-2%
COc1ccc(N/N=C/c2c(C(=O)O)ccc3ccccc23)cc1	?	25µM*	0%	.	-13%	i
NC(=O)c1sc2nc3c(c(-c4ccco4)c2c1N)CCCC3	-5%	0%	.	.	-7%	8%
O=C(O)Cc1ccc(N=Nc2c(O)c(C(=O)O)cc3ccccc23)cc1	?	?	1%	25µM*	-18%	?
CC(C)c1ccc(NC(=O)C[n+]2ccn(C3=C([O-])c4ccccc4C3=O)c2)cc1	-1%	-8%	50µM*	?	-20%	i
O=C(COc1ccc(Cl)cc1)NCCc1csc(-c2ccc(F)cc2)n1	.	.	5%	.	-1%	.
Cc1sc(-n2c(C)cc(/C=C3\SC(=S)NC3=O)c2C)c(C#N)c1C	-7%	3%	6%	50%	-29%	28µM*

Source: PubChem BioAssay
